Hit rate of the full screen: of about 69,000 compounds, about 8,600 (12%) showed an effect of 50% or more. Many of the other results were omitted from the sample, so strong results are more common in it than they were.

The subject of the assay is Plasmodium berghei. Put plainly: Screen against P. berghei liver stage (PbLuc), transformed with Luciferase, at 10uM. It counts as functional, HepG2. Conditions: tested at 10 uM.
For `COc1ccc(-c2ccc(C(=O)O)c(F)c2)c(F)c1`, the INHIBITION was 15.2%.
Under `Cc1nn(C)c(Cl)c1C1CCCN1CC(=O)N1CCCCC1` (centres undefined) stands -3.21%.
`COCCN(CC(C)C)C(=O)c1cccc(Nc2cnccn2)c1`: the INHIBITION came out at 46.6%.
For the molecule `O=C(NCCNC(=O)c1scnc1Cl)c1ccccc1`, the INHIBITION is 30.3%.
`CN1CCN(CC2CC2)C(=O)C12CCN(C(=O)CC(F)(F)F)CC2`: the INHIBITION stood at -14.2%.
As for `Cc1cc(=O)[nH]c(-n2nc(-c3ccccc3)cc2N)n1`, the INHIBITION was 65.2%.
Under `Cc1nc(C(=O)N2CCOC(c3nc(C(C)C)n[nH]3)C2)c[nH]1` (centres undefined) stands -16%.
As to `N[C@H]1CN(C(=O)c2ccc3[nH]c(=O)c(=O)[nH]c3c2)C[C@@H]1c1ccccc1`, the INHIBITION is 34.1%.
Take `CC(=O)NCCNC(=O)N(C)Cc1ccc2c(c1)OCCO2`: the INHIBITION is recorded as 56.6%.
On to `O=C(CC1CC1)N1C[C@@H]2CN(c3ccccc3)C(=O)[C@@H]2C1`, for which the INHIBITION was -15.9%.
Turning to `O=C1CCN(C(=O)NCC(c2ccccc2)c2ccccc2)CCN1`, the INHIBITION amounted to -61.4%.
Consider `Cc1cc(C(=O)NCC(c2ccsc2)N(C)C)no1` (centres undefined), for which the INHIBITION was 24%.
With `CS(=O)(=O)N[C@@H]1COC[C@@H]2CN(Cc3ccoc3)C[C@@H]21`, the INHIBITION was found to be 15.4%.
In the case of `Cc1cc(N(C)C)nc(C2(C)CCCN2C(=O)c2ccccc2)n1` (centres undefined) it was 15.9%; in that of `Cc1cc(F)ccc1NC(=O)NCC(C)N1CCOCC1` (centres undefined), 39%.
On to `Cc1noc(-c2ccnc(N3CCN(C4CCOCC4)CC3)c2)n1`, for which the INHIBITION came to 10.7%.
In the case of `c1cncc(N2CCOCC3(CN(Cc4cccs4)CCO3)C2)c1` (centres undefined) it was 53.2%; in that of `CC(C)c1nnc(NC(=O)NC2CCOc3ccccc32)s1` (centres undefined), 32.2%; in that of `CC(C)c1cc(Br)ccc1NC(=O)NCC(O)CO` (centres undefined), 25.4%.
As for `Cc1cc(C(=O)N2CCc3ncnc(-c4cnn(C)c4)c3CC2)no1`, the INHIBITION is on record as 0.618%.
Regarding `CCC(CNC(=O)c1cncc(Br)c1)N1CCc2ccccc2C1` (centres undefined), the INHIBITION amounted to 66.3%.
In the case of `Cn1ncc(N2CCC(CNC(=O)[C@@H](N)c3ccccc3)CC2)cc1=O`, the INHIBITION was -12.4%.
Consider `Fc1ccc(COCC2CCN(Cc3ccccn3)CC2)cc1`, for which the INHIBITION is listed as -56.4%.
Consider `O=C1Nc2ccccc2/C1=C1\CCCCCN1`, for which the INHIBITION was -2.09%.
Consider `CS(=O)(=O)NC[C@H]1Cn2c(-c3ccc(F)cc3)cnc2CO1`, for which the INHIBITION was determined as 51.7%.
On to `COc1ccc(C(=O)N2CC[C@H](CO)[C@H](O)C2)c(C)c1`, for which the INHIBITION is recorded as 16.8%.
In the case of `COc1c(CNCCc2c[nH]c3ccccc23)c(C)nn1C`, the INHIBITION is recorded as 30.1%.
Take `COc1ccc(-c2nnc(SC(C)C(N)=O)[nH]2)c(OC)c1` (centres undefined): the INHIBITION is listed as 18.3%.
For `CC(=O)N1[C@H](CN(C)C)C[C@@H]2CN(C(=O)c3ccsc3)CC[C@@H]21`, the INHIBITION is recorded as -24.5%.
For `Cc1nc(-c2cccc(C(=O)O)c2)cc(C2CCN(C(C)C)C2)n1` (centres undefined), the INHIBITION was 0.0932%.
In the case of `Cn1c(N2CCOCC2)nc2cc(C(=O)N[C@@H]3CC[C@@H](N)C3)ccc21`, the INHIBITION is 33.4%.
In the case of `CCn1cnnc1CNC(=O)N1CCN(C(C)C)CC1`, the INHIBITION turned out to be 21.5%.
In the case of `O=C1CCCN1Cc1ncn2c1CN(C(=O)NC1CCCCC1)CCC2`, the INHIBITION is listed as -19.5%.
Consider `COCCc1noc(CN(C)C(=O)c2cccc(N3CCCC3=O)c2)n1`, for which the INHIBITION is reported as 13.9%.
For `COc1cccc(-c2ccc3nc(C4CCN(C(C)=O)CC4)nn3c2)c1`, the INHIBITION was 56.4%.
Regarding `O=C(c1ccncc1)N1CCOC2(CCCN(c3nncs3)C2)C1` (centres undefined), the INHIBITION stood at 58.4%.
On to `Cc1cccc(C(=O)N2CCC3(CC(C(=O)N(C)C(C)C)=NO3)C2)c1` (centres undefined), for which the INHIBITION was 6.72%.
Turning to `CCCc1nnc(NC(C)c2ccc(F)cc2)o1` (centres undefined), the INHIBITION was 8.48%.
Under `Cc1nc(C)c(C(=O)Nc2cnn(CC(=O)NC3CCCC3)c2)s1` stands 54.5%.
Take `COCCN1CCCC2(CCN(c3ncnc(C)c3C)C2)C1=O` (centres undefined): the INHIBITION was 69.6%.
`Cn1cc(C(=O)N2CCCC(c3ncc[nH]3)C2)cn1` (centres undefined): the INHIBITION came out at -24.9%.
On to `Cc1ccc2c(ccn2CCC(=O)NC[C@@H]2CCCN3CCCC[C@H]23)c1`, for which the INHIBITION is reported as -3.95%.
In the case of `Cc1cnn(CC2CCCCN2Cc2cnc(C)s2)c1` (centres undefined), the INHIBITION is -7.05%.
Turning to `COc1ccc(CNCc2ccc(N3CCCCC3)nc2)cc1OC`, the INHIBITION is 52.7%.
On to `COc1cc(N2CCC3(CC2)CNC(=O)CO3)ncn1`, for which the INHIBITION is 16.6%.
As for `O=C(NCCN1CCOCC1)c1ccnn1-c1ccc2ccccn12`, the INHIBITION is listed as 94%.
With `Cc1n[nH]c(C2CN(C(=O)c3cc4c(s3)CCC4)CCO2)n1` (centres undefined), the INHIBITION is listed as 0.914%.
In the case of `O=C1CC2(CCCCN2C(=O)c2ccco2)CN1c1cccnc1` (centres undefined), the INHIBITION is listed as 76.5%.
On to `O=C(CCc1ccccc1Br)NS(=O)(=O)c1ccc2c(c1)OCCO2`, for which the INHIBITION was 25.6%.
On to `c1cc2c(cc1Cn1cc(C3CCOC3)nn1)CCCO2` (centres undefined), for which the INHIBITION is 46.7%.
Turning to `CC(=O)N1CCC2(CCN(C(=O)c3ccc(F)c(C(F)(F)F)c3)CC2)C1`, the INHIBITION was 6.6%.
With `O=C1N(c2ccsc2)CCC12CCCN(CC1CC1)C2` (centres undefined), the INHIBITION came out at 57.9%.
Under `Cc1cc(NCCSc2nccn2C)n2ncnc2n1` stands 18.2%; under `CCOCCc1nc(CCc2ccccc2)n[nH]1`, 26.7%.
For the molecule `COc1ccc(C(C)Nc2ncc(C(N)=O)cc2Cl)cc1OC` (centres undefined), the INHIBITION came out at -59.5%.
As for `CS(=O)(=O)N1CC[C@]2(C[C@@H](Oc3ccccn3)CO2)C1`, the INHIBITION came to 29%.
As for `O=C(Nc1cnccn1)[C@H]1COC[C@H]2CN(C3CCCC3)C[C@H]21`, the INHIBITION is -14.6%.
As to `Cc1nc(CN2CCN(S(=O)(=O)N3CCOCC3)CC2)oc1C`, the INHIBITION worked out at 31.2%.
With `Cc1noc([C@H]2C[C@H]3OCC[C@H]3N(Cc3cccs3)C2)n1`, the INHIBITION came out at 43.9%.
On to `CN(C)C(CNC(=O)NCCc1cccc(O)c1)c1ccco1` (centres undefined), for which the INHIBITION is recorded as 41.4%.
In the case of `NC(=O)C1(c2cnccn2)CCCN1Cc1ccncc1` (centres undefined) it was 72.3%.
In the case of `CC(C)NC(=O)N1CCCC2(CCN(c3ccsc3)C2=O)C1` (centres undefined) it was -4.82%; in that of `COc1ccc(-c2nnc(C(C)N3CCOC(C)(C)C3)o2)cc1` (centres undefined), 21.6%; in that of `Cn1cc2ncn(CCNc3cccnc3)c(=O)c2n1`, 31.6%.
Turning to `CC(NC(=O)Nc1nccs1)c1cccnc1` (centres undefined), the INHIBITION came out at 54.8%.
In the case of `Cc1cccc(N2CC[C@H]3CO[C@H](CN(C)Cc4ccco4)[C@H]3C2)n1` it was 46.4%; in that of `CC(=O)N(C)Cc1ncn2c1CN(C(=O)C1CCCO1)CCC2` (centres undefined), -0.453%; in that of `CC(C)C(=O)N1CCCC2(C1)CN(c1nncs1)CCO2` (centres undefined), 30.3%.
Regarding `CCOCC1CN(C(=O)c2ccnnc2)Cc2cnn(CC)c21` (centres undefined), the INHIBITION came out at 5.44%.
Take `CCC(=O)N1CCC2(CC1)COCCN2Cc1ccc(F)cc1`: the INHIBITION is recorded as 66%.
Consider `Cc1cc(NC(=O)NCC2CCN(C(C)C)C2)no1` (centres undefined), for which the INHIBITION came to -25.8%.
For the molecule `CC[C@H]1CN(C(=O)c2cccc(-n3cnnc3)n2)CC[C@@]1(C)O`, the INHIBITION was -0.71%.
For the molecule `COc1ccc(C(=O)O)cc1-c1cccc2c1CCNC2`, the INHIBITION is recorded as 21.2%.
Under `CC(C(=O)N1CCC(Nc2cccnn2)CC1)n1ccnc1` (centres undefined) stands 23.4%.
For the molecule `Cc1cc(C(F)(F)F)nn1C(C)C(=O)NN1CCOCC1` (centres undefined), the INHIBITION is given as -4.12%.
For the molecule `Cc1cc(NC(=O)N2CCCC2C(C)(C)O)c2ncccc2c1` (centres undefined), the INHIBITION is 35.4%.
As for `O=C(NCC1(O)CCC1)NC(c1cc(F)ccc1F)C1CC1` (centres undefined), the INHIBITION was found to be 31.2%.
For the molecule `CC(Cn1cccn1)NC(=O)N1CCN(Cc2cccnc2)CC1` (centres undefined), the INHIBITION was 74.6%.
Under `Cc1noc(C)c1CN1CC[C@H]2OCC[C@@H](C(=O)NCC3CC3)[C@@H]2C1` stands -3.83%.
As for `CCOCCCNC(=O)C1(C)CCC(=O)N1c1ccccc1F` (centres undefined), the INHIBITION turned out to be 37.4%.
`CN1CCN(Cc2nnc(C3CCN(C(CO)CO)CC3)n2C)CC1`: the INHIBITION was 62.9%.
Regarding `N#Cc1cccc(OCCN2CCOC(Cn3cccn3)C2)c1` (centres undefined), the INHIBITION worked out at 0.411%.
In the case of `Cc1n[nH]c(C2CN(C(=O)CCOCC(F)(F)F)CCO2)n1` (centres undefined) it was 13.6%; in that of `COCCC(=O)Nc1nccn1Cc1ccc(Br)cc1`, 23.9%; in that of `CCC1=N[C@@]2(CC[C@@H]3CN(Cc4ccc(F)cc4)C[C@@H]32)C(=O)N1C`, 62%.
In the case of `O=C(C1CCOC1)N1CCN(Cc2ccc3c(c2)CCO3)CC1` (centres undefined), the INHIBITION worked out at 41.5%.
As to `Cn1ncc2c1CCCN(C(=O)C1CCCC1)C2`, the INHIBITION is 22.75%.
Under `Cc1ccc(CN2CCc3[nH]nc(C(=O)N(C)C)c3C2)o1` stands 6.27%.
In the case of `COC(=O)CN(C(=O)c1ccc(-n2ccnc2)cc1)C1CCCC1` it was 0.566%; in that of `N#Cc1ccc(NCCS(=O)(=O)N2CCc3ccccc32)nc1`, 14%; in that of `Cc1cccc2c1NC1(CCCC1)NC2=O`, 45.2%.
Turning to `Cc1ccc(-c2nc(CC(=O)NCC3CCOC3)cs2)o1` (centres undefined), the INHIBITION was determined as 71.2%.
`CNc1ncc(CN(C)Cc2cc3n(n2)CCNC3)cn1`: the INHIBITION is -99.3%.
On to `Cc1nn(C)c(C)c1-c1cnc(C2CCCN(C)C2)cn1` (centres undefined), for which the INHIBITION is -28.6%.
Consider `Cc1nc2c(c(=O)n1C)CCN(Cc1cc3cc[nH]c3cn1)CC2`, for which the INHIBITION stood at 19.8%.
As for `Cc1cnccc1NCCNC(=O)C1CCCN(Cc2ccco2)C1` (centres undefined), the INHIBITION came out at 24.3%.
Regarding `Cc1nn(C)c(Cl)c1CNCc1cccnc1N1CCOCC1`, the INHIBITION is listed as 41.8%.
Under `NS(=O)(=O)CCCC(=O)N1CCC2(CC1)c1ccccc1CC2O` (centres undefined) stands -38.8%; under `CCOc1cccc(CNc2cncc(-n3cccn3)n2)c1`, 31.6%.
For `CCOc1cc(/C=C/c2ncc(C(=O)O)s2)cc(Br)c1O`, the INHIBITION amounted to -13.3%.
For the molecule `CCCn1ncc(C(=O)N(C)Cc2cc(C3CC3)[nH]n2)c1C`, the INHIBITION was determined as 40.6%.
For the molecule `Cc1cc2c(N3CCC(N(C)CCc4cnn(C)c4)CC3)ncnc2s1`, the INHIBITION was 51.2%.
Consider `Cc1ccc(OCCN2CCCC(c3cc(C(N)=O)[nH]n3)C2)cc1` (centres undefined), for which the INHIBITION is on record as 15.3%.
Consider `CC(C)C(=O)N1CCCC(Cc2ccccn2)C1` (centres undefined), for which the INHIBITION was 25%.

Source of the values: ChEMBL document CHEMBL4513216, “Probing the Open Global Health Chemical Diversity Library for Multistage-Active Starting Points for Next-Generation Antimalarials” (ACS Infect Dis, 2020).
